# This is one part of a sample in which hits are shown more often than they occur.
# SF1 inhibitor: blocks the human nuclear receptor SF-1; Q13285; CHO-K1 Gal4-SF-1 LBD luciferase reporter; inhibition, % at 10 µM; 0.55% of 65,000 active;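 active = inhibition above the mean inhibition of all tested compounds plus 3 SD, cut at about 48% in these data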;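 note: 0% = SF-1 transfected cells with DMSO and 100% = mock-transfected cells lacking SF-1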
# Target sequence (Q13285 whole entry, looked up, the tested form may be a part): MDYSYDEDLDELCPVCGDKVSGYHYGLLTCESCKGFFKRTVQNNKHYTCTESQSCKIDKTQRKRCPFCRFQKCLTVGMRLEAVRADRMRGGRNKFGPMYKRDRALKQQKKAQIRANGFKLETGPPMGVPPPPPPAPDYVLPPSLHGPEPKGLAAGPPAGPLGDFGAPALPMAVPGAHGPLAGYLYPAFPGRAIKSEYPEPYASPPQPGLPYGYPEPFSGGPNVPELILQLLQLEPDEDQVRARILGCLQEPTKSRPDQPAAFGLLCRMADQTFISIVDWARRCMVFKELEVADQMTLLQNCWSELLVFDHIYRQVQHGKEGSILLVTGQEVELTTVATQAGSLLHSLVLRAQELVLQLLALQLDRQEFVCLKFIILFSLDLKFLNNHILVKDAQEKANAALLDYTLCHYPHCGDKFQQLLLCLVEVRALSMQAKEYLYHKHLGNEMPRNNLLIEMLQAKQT
# Starred values were filed as active, the others as inactive.
SMILES,SF1 inhibitor
Cc1cc(=O)[nH]c(N2CCN(Cc3ccccc3)CC2)n1,-5
COc1ccccc1OCC(=O)c1[nH]c(C)c(C(C)=O)c1C,50*
O=C(Nc1ccc(-c2cn3ccsc3n2)cc1)c1ccc(F)c(S(=O)(=O)N2CCOCC2)c1,-57
O=C(c1n[nH]c(=O)c2ccccc12)N1CCN(c2ccccc2Cl)CC1,1
O=S(=O)(Nc1cccnc1)c1ccc2c(c1)OCCO2,3
CCCC1C(c2ccc(OC)cc2)C(C#N)(C#N)C2(C#N)CC1(N)NC2=O (centres undefined),-8
COc1ccc(-n2nc(C(=O)NCC(=O)N3CCN(c4ccccn4)CC3)c3ccccc3c2=O)cc1,-60
CCC(=O)Nc1ccc(N2CCN(C(=O)c3ccccc3C)CC2)cc1,4
N=c1c2c3c(sc2nc2n1CCCCC2)CCCCC3,-12
CC1(C)CNC(=O)C=C(c2ccccc2)C1,-1
Cc1cc(C)c2cc(C(c3nnnn3CC3CCCO3)N3CCN4CCCC4C3)c(=O)[nH]c2c1 (centres undefined),-1
Cn1ccc(C(=O)OCC(=O)c2ccccc2)n1,-5
O=C(NCC1CCCO1)c1cccc(-n2cnnn2)c1 (centres undefined),12
COC(=O)C1=C(CN2CCCc3ccccc32)NC(=O)NC1c1ccc(F)cc1 (centres undefined),75*
COc1ccc(C(c2sc3nc(C)nn3c2O)N2CCC3(CC2)OCCO3)cc1 (centres undefined),-4
CC(=O)NC1(C(F)(F)F)NC(=O)N(CC(C)C)C1=O (centres undefined),4
CC(C)NCC(O)Cn1c2c(c3ccccc31)CCc1c-2cnn1-c1ccccc1 (centres undefined),52*
COC(=O)c1[nH]c2ccccc2c1NC(=O)CN1CCN(c2cccc(Cl)c2)CC1,-20
CCOC(=O)C1CCCN(C(=O)CCCOc2cc(=O)n(C)c3ccccc23)C1 (centres undefined),14
CCSC1=C(C#N)C(c2ccccc2OC)CC(=O)N1 (centres undefined),-6
CCCN1C=CC(=C2C(=O)c3ccccc3C2=O)C=C1,93*
CCc1nn2cc(-c3ccccc3)nc2s1,69*
Cc1cccc(N2CCN(C(=O)CSCc3c(C)noc3C)CC2)c1C,50*
Cc1nc2ccccn2c1P(=Nc1ccccc1)(N(C)C)N(C)C,3
CCc1ccc(-c2nnn(CCC(=O)OC)n2)cc1,52*
SMILES,SF1 inhibitor
O=C(Nc1ccccc1)c1cccc(-c2nnc(-c3ccccc3)o2)c1,63*
O=C(CSc1nnc(-c2cccnc2)n1Cc1ccco1)N1c2ccccc2Sc2ccccc21,11
CCOC(=O)C1CCN(C(=O)c2ccc(Cl)c(S(=O)(=O)N3CCOCC3)c2)CC1,-4
CC(C)=CC(=O)N1CCCc2ccccc21,19
CCc1nnc(NC(=O)CSc2nc(C)c3c(c2C#N)CCCC3)s1,-55
CSC1=C(C#N)C(c2ccc(Cl)cc2)C2=C(CC(C)(C)CC2=O)N1 (centres undefined),52*
CCOC(=O)c1sc2ncn(CC(=O)N(CC)CC)c(=O)c2c1C,17
COc1ccc2c(c1)CCc1c(C(=O)NC3CCCCC3)noc1-2,-54
COCCn1c(C)cc(C(=O)CSc2nc3ccccc3c(=O)[nH]2)c1C,-8
CC(C)CCSc1nc(N)c(C#N)cc1C#N,-3
CCn1c(SCC(=O)Nc2nc3c(s2)CCCC3)nc2c1c(=O)n(C)c(=O)n2C,11
CCOc1ccccc1NC(=O)CSc1nc2cccnc2n1C,9
CCOC(=O)c1c(C)c(C(=O)Nc2ccc(N(C)C)cc2)c(C)n1CC,-72
CCOC(=O)c1[nH]nc(N)c1NC(=O)c1ccc(Cl)cc1Cl,-27
O=C(NC12CC3CC(CC(C3)C1)C2)c1ccc(S(=O)(=O)N2CCOCC2)cc1,-2
O=C(c1cccc(COc2ccc(Cl)cc2Cl)c1)N1CCN(c2ccccn2)CC1,-76
c1cn(CC2(Cn3ccnc3)COC2)cn1,-8
O=C(CCC(=O)N(CC(=O)NC1CCCCC1)c1ccc2c(c1)OCO2)Nc1ccccn1,-14
CC1CN(c2ncnc3c2cnn3-c2ccc(Cl)cc2)CC(C)O1 (centres undefined),-75
O=C(NCCN1CCCCCC1)C1CCC(CNS(=O)(=O)c2cccc3cccnc23)CC1 (centres undefined),-3
C/C(Cl)=C\Cn1c(NCCc2ccccc2)nc2c1c(=O)n(C)c(=O)n2C,62*
COc1ccc(C)cc1NC(=O)c1cc2c(CO)cnc(C)c2oc1=N,-24
O=C1c2ccccc2C(=O)N1Cc1nc(-c2ccccc2)no1,15
C=CCn1c(=O)[nH]c2cc(C(=O)N3CCN(c4ccc(C(C)=O)cc4)CC3)ccc2c1=O,-14
CCOC(=O)C1=C(C)Nc2ncnn2C1/C=C/c1ccccc1 (centres undefined),1
SMILES,SF1 inhibitor
CC1(C)CC(OC(=O)c2ccco2)CC(C)(C)N1O,9
CCN(CC)c1ccc2c(c1)OC(N)=C(C#N)C2c1cccnc1 (centres undefined),65*
ONC(=Nc1ccccc1)C(=Nc1ccccc1)NO,7
CCc1ccc(-c2cn3nc(C)c(C)nc3n2)cc1,81*
CCN(C(=O)c1ccc(C(C)(C)C)cc1)c1nnc(Cn2nnc3ccccc32)s1,69*
Cc1ccc2cc(C(c3nnnn3Cc3ccccc3)N3CCN(c4ccccc4)CC3)c(=O)[nH]c2c1 (centres undefined),-5
FC(F)(F)C(F)(F)C(F)(F)c1nnc2ccc(N3CCOCC3)nn12,8
O=c1[nH]c(CN2CCN(Cc3ccccc3)CC2)nc2sc3c(c12)CCC3,-5
COC(=O)c1ccc(Oc2cc(C)nc(-n3nc(C)cc3C)n2)cc1,51*
COc1cccc(-c2cc(C(=O)NCCN3CCOCC3)no2)c1,1
CN(C)/C=N/c1ncnc2c1cnn2-c1ccc(C(F)(F)F)cn1,-82
O=C(NCc1ccc(F)cc1)c1noc2c1CCCC2,3
Cc1cc(N2CCN(c3nnnn3-c3ccccc3)CC2)n2ncnc2n1,-6
COCCN(CCOC)S(=O)(=O)c1ccc(C(=O)Nc2nc(-c3ccncc3)cs2)cc1,5
CC(NC(=O)C1CCN(c2nnc(-n3cccc3)s2)CC1)C12CC3CC(CC(C3)C1)C2 (centres undefined),-8
O=c1[nH]c2c(s1)C=Nc1ccccc1N2,-14
CC(C)c1ccc(NC(=O)C2CCCN(S(=O)(=O)c3cnc[nH]3)C2)cc1 (centres undefined),-6
O=C(NCC(=O)N(Cc1cccs1)C(C(=O)NC1CCCC1)c1ccco1)c1cccs1 (centres undefined),-4
CCN1CCc2c(sc3c2c(NCc2ccco2)nc2nnnn23)C1,-2
O=C(NC1CCS(=O)(=O)C1)c1cn(-c2ccccc2)nc1-c1ccccc1 (centres undefined),0
COc1ccc([C@@H]2Sc3ccccc3N(CCN(C)C)C(=O)[C@@H]2OC(C)=O)cc1,-6
c1ccc2c(c1)oc1c(Nc3ccc(CN4CCOCC4)cc3)ncnc12,-54
Cc1ccc(S(=O)(=O)Nc2cccc3ncccc23)s1,91*
CCC1CCCCN1C(=O)COc1cc(=O)n(C)c2ccccc12 (centres undefined),0
COc1ccc(CCNC(=O)CN2CCCc3ccccc32)cc1OC,-17
SMILES,SF1 inhibitor
CCc1ccc(-c2ccc(C(=O)O)cc2)nc1,-85
O=C(NCc1ccccn1)C1CC(=O)N(C2CCCC2)C1 (centres undefined),-8
COc1cccc2c1C(=O)c1c(O)c3c(c(O)c1C2=O)C[C@@](O)(C(C)=O)C[C@@H]3O[C@H]1C[C@H](N)[C@H](O)[C@H](C)O1,89*
CC(=O)Oc1c(S(=O)(=O)c2ccc(C)cc2)c(C)nn1-c1ccccc1,-10
O=C(NCc1nnc(SCC(=O)N2CCC(Cc3ccccc3)CC2)o1)c1ccccc1F,-2
CC(=O)NCc1ccc(-c2csc(N)n2)s1,7
CCOC(=O)C(C)Oc1cccc2c(=O)n(CC(=O)NCc3ccc4c(c3)OCO4)ccc12 (centres undefined),83*
O=C(CSc1nnc(Cc2ccccc2)o1)N1CCOCC1,-21
COc1ccc2nc(NC(=O)CN(c3ccc(C)cc3)S(=O)(=O)c3c(C)nn(C)c3C)sc2c1,5
CC(C)(C)c1cc(CN2CCCC(O)C2)c(O)c(C(C)(C)C)c1 (centres undefined),14
CCOC(=O)C1CCCN(c2ncnc3c2cnn3-c2ccc(OC)cc2)C1 (centres undefined),-58
Fc1ccc(Nc2nc(N3CCOCC3)c3ccccc3n2)cc1,19

# Screens as filed in PubChem.
